Measurements from PubChem BioAssay (NCATS).
Inconclusive results are not listed. Activity calls are given as the source filed them. Unless noted, calls come from the whole dose curve; as a rule, active = well fitted inhibition curve with a large enough effect; inconclusive = small, poorly fitted or top-dose-only effect; inactive = flat fitted curve, though single readings scatter.

How the values were obtained:
[1] = qHTS for identification of novel therapeutic agents for treatment of microphthalmiaassociated transcription factor (MiT) renal cell carcinoma (RCC) (AID 1963991); conditions: CellTiter-Glo, 48 h, stronger effect = lower value
In short: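 Three TFE3-fusion RCC cell lines (UOK109, UOK124, UOK145), 500 cells/well, were exposed to the 1912-compound MIPE 4.0 library for 48 hours at 37 C. Viability was read by CellTiter-Glo luminescence, normalised to DMSO (100%) and empty wells (0%), with 11-concentration curve fits.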

[2] = qHTS drug screen for cell cycle checkpoint inhibitors in PARPi-resistant BRCA-mutant ovarian cancer cell lines. (AID 1963452; calls by dose curve); conditions: PEO1/OlaR viability, CellTiter-Glo luminescence, 96 h, stronger effect = lower value
In short: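 PEO1, PEO4 and PEO1/OlaR ovarian cancer cells, 600 per well, exposed 96 h at 37C to a dilution series. Viability read by CellTiter-Glo luminescence, normalized to DMSO and empty wells; activity summarized as Z-AUC.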

[3] = qHTS profiling for inhibitors of Plasmodium falciparum proliferation (AID 504749); note: potency is the fitted concentration of half-maximal effect;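 for activity, negative = inhibition: 0% = DMSO vehicle and full inhibition = artemisinin control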; for all read-outs here: nearly all actives have a fitted effect of over 60% in size; conditions: P. falciparum in erythrocytes, SYBR Green DNA, 72 h; for activity, negative = inhibition: at 12.8 µM (top of the series)
In short: (§1)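 Readout was DNA-dye fluorescence from lysed cultures, ex 485/em 535 nm. Parasitized red cells had grown 72 h with compound; data scaled between 0.29 uM artemisinin and DMSO wells and corrected using vehicle-only plates.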

3D7 = assay: as above; conditions: P. falciparum in erythrocytes, SYBR Green DNA, 72 h; series mostly up to 28.7 µM
In short: as §1

7G8 = assay: as above; conditions: P. falciparum in erythrocytes, SYBR Green DNA, 72 h; series mostly up to 28.7 µM
In short: as §1

AA1029 = assay: as above; conditions: P. falciparum in erythrocytes, SYBR Green DNA, 72 h; series mostly up to 28.7 µM
In short: as §1

AS120 = assay: as above; conditions: P. falciparum in erythrocytes, SYBR Green DNA, 72 h; series mostly up to 28.7 µM
In short: as §1

ATS189 = assay: as above; conditions: P. falciparum in erythrocytes, SYBR Green DNA, 72 h; series mostly up to 28.7 µM
In short: as §1

ATS95 = assay: as above; conditions: P. falciparum in erythrocytes, SYBR Green DNA, 72 h; series mostly up to 28.7 µM
In short: as §1

C2A = assay: as above; conditions: P. falciparum in erythrocytes, SYBR Green DNA, 72 h; series mostly up to 28.7 µM
In short: as §1

CP185 = assay: as above; conditions: P. falciparum in erythrocytes, SYBR Green DNA, 72 h; series mostly up to 28.7 µM
In short: as §1

CP191 = assay: as above; conditions: P. falciparum in erythrocytes, SYBR Green DNA, 72 h; series mostly up to 28.7 µM
In short: as §1

CP211 = assay: as above; conditions: P. falciparum in erythrocytes, SYBR Green DNA, 72 h; series mostly up to 28.7 µM
In short: as §1

CP217 = assay: as above; conditions: P. falciparum in erythrocytes, SYBR Green DNA, 72 h; series mostly up to 28.7 µM
In short: as §1

CP237 = assay: as above; conditions: P. falciparum in erythrocytes, SYBR Green DNA, 72 h; series mostly up to 28.7 µM
In short: as §1

CP201 = assay: as above; conditions: P. falciparum in erythrocytes, SYBR Green DNA, 72 h; series mostly up to 28.7 µM
In short: as §1

CP192 = assay: as above; conditions: P. falciparum in erythrocytes, SYBR Green DNA, 72 h; series mostly up to 28.7 µM
In short: as §1

CP194 = assay: as above; conditions: P. falciparum in erythrocytes, SYBR Green DNA, 72 h; series mostly up to 28.7 µM
In short: as §1

CP215 = assay: as above; conditions: P. falciparum in erythrocytes, SYBR Green DNA, 72 h; series mostly up to 28.7 µM
In short: as §1

CP203 = assay: as above; conditions: P. falciparum in erythrocytes, SYBR Green DNA, 72 h; series mostly up to 28.7 µM
In short: as §1

[4] = measured here: PEO1 parental Z-AUC

For COc1ccc2c(c1OC)CN1CCc3cc4c(cc3C1C2)OCO4 (stereo unspecified), the z-score ([1]; TFE3-RCC UOK109 viability, measured here: UOK109 Z-AUC) was 0.633, the z-score ([1]; TFE3-RCC viability, measured here: UOK124 Z-AUC) was 0.605 and the z-score ([1]; TFE3-RCC viability, measured here: UOK145 Z-AUC) was 0.614.
For O=C(O)C(=O)c1cn(Cc2ccccc2)c2ccc(-c3ccc(OC(F)(F)F)cc3)cc12, the Z-AUC [2] was -0.0319 (inactive), the Z-AUC [2, 4] was 0.702 and the Z-AUC ([2]; measured here: PEO4 Z-AUC) was 0.863.
In the case of N[C@@H]1C[C@H]1c1ccccc1, the Z-AUC [2] was 0.628 (inactive), the Z-AUC [2, 4] was 1.13 and the Z-AUC ([2]; measured here: PEO4 Z-AUC) was 0.895.
For CNC(=O)c1ccc(N2C(=S)N(c3ccc(C#N)c(C(F)(F)F)c3)C(=O)C23CCC3)cc1F, the Z-AUC [2] was 1.87 (inactive), the Z-AUC [2, 4] was 1.38 and the Z-AUC ([2]; measured here: PEO4 Z-AUC) was 1.39.
For COC1(CS(=O)c2ccccc2)CCN(CCc2c[nH]c3ccc(F)cc23)CC1 (stereo unspecified), the Z-AUC [2] was 0.788 (inactive), the Z-AUC [2, 4] was 0.436 and the Z-AUC ([2]; measured here: PEO4 Z-AUC) was 0.362.
With Fc1ccc(C(OCCN2CCN(CCCc3ccccc3)CC2)c2ccc(F)cc2)cc1 the Z-AUC [2] was 0.198 (inactive), the Z-AUC [2, 4] was -0.0312 and the Z-AUC ([2]; measured here: PEO4 Z-AUC) was -0.0118. For the same compound, the Potency ([3]; parasite line A) was 8.91 µM (active), the Potency ([3]; parasite line B) was 11.2 µM (active) and the Potency (3D7) was 8.91 µM (active). For the same compound, the Potency (7G8) was 3.55 µM (active), the Potency (AA1029) was 7.08 µM (active) and the Potency (AS120) was 4.47 µM (active). For the same compound, the Potency (ATS189) was 8.91 µM (active), the Potency (ATS95) was 7.94 µM (active) and the Potency (C2A) was 11.2 µM (active). The Potency (CP185) was 10 µM (active), the Potency (CP191) was 10 µM (active) and the Potency (CP211) was 13.5 µM (active). For the same compound, the Potency (CP217) was 8.91 µM (active) and the Potency (CP237) was 10 µM (active).
With CN(C)[C@@H]1C(=O)C(C(N)=O)=C(O)[C@@]2(O)C(=O)C3=C(O)c4c(O)cccc4[C@@](C)(O)[C@H]3C[C@@H]12 the Z-AUC [2] was 1.23 (inactive), the Z-AUC [2, 4] was 0.408 and the Z-AUC ([2]; measured here: PEO4 Z-AUC) was 1.42.
With Cc1cccc(C)c1NC(=O)CN1CCCC1=O the Z-AUC [2] was 0.64 (inactive), the Z-AUC [2, 4] was 0.59 and the Z-AUC ([2]; measured here: PEO4 Z-AUC) was 1.08.
For CNCC(O)c1ccc(O)cc1 (stereo unspecified), the Z-AUC [2] was -0.876 (inactive), the Z-AUC [2, 4] was -0.301 and the Z-AUC ([2]; measured here: PEO4 Z-AUC) was -0.927.
In the case of Cn1cc(C2=C(c3cn(C4CCN(Cc5ccccn5)CC4)c4ccccc34)C(=O)NC2=O)c2ccccc21, the Z-AUC [2] was -0.351 (inactive), the Z-AUC [2, 4] was 0.347 and the Z-AUC ([2]; measured here: PEO4 Z-AUC) was 0.154.
In the case of O=c1[nH]c2ccccc2n1CCCN1CCC(n2c(=O)[nH]c3cc(Cl)ccc32)CC1, the Z-AUC [2] was 1.58 (inactive), the Z-AUC [2, 4] was 0.892 and the Z-AUC ([2]; measured here: PEO4 Z-AUC) was 0.827. The Potency ([3]; parasite line A) was 11.2 µM (active), the Potency (7G8) was 1.41 µM (active) and the Potency (AS120) was 5.01 µM (active). The Potency (C2A) was 11.2 µM (active), the Potency (CP191) was 3.98 µM (active) and the Potency (CP201) was “inactive”. For the same compound, the Potency (CP237) was 7.94 µM (active).
In the case of C[C@@H]1O[C@@H](O[C@H]2C[C@@H](O)[C@]3(CO)[C@H]4[C@H](O)C[C@]5(C)[C@@H](C6=CC(=O)OC6)CC[C@]5(O)[C@@H]4CC[C@]3(O)C2)[C@H](O)[C@H](O)[C@H]1O, the Z-AUC [2] was -1.08 (inactive), the Z-AUC [2, 4] was -2.2 and the Z-AUC ([2]; measured here: PEO4 Z-AUC) was -1.63.
With O=P1(NCCCl)OCCCN1CCCl (stereo unspecified) the Z-AUC [2] was 0.293 (inactive), the Z-AUC [2, 4] was -0.297 and the Z-AUC ([2]; measured here: PEO4 Z-AUC) was -0.293. The activity, negative = inhibition ([3]; parasite line A) was -2.67% (inactive), the activity, negative = inhibition ([3]; parasite line B) was 0.405% (inactive) and the Potency (3D7) was “inactive”. The Potency (7G8) was “inactive”, the Potency (AA1029) was “inactive” and the Potency (AS120) was “inactive”. The Potency (ATS189) was “inactive”, the Potency (ATS95) was “inactive” and the Potency (C2A) was “inactive”. For the same compound, the Potency (CP185) was “inactive”, the Potency (CP191) was “inactive” and the Potency (CP192) was “inactive”. For the same compound, the Potency (CP194) was “inactive”, the Potency (CP201) was “inactive” and the Potency (CP211) was “inactive”. For the same compound, the Potency (CP215) was “inactive”, the Potency (CP217) was “inactive” and the Potency (CP237) was “inactive”.
For CN(C)CCN(C)CCc1ccc(Cl)c(Cl)c1, the Z-AUC [2] was 1.45 (inactive), the Z-AUC [2, 4] was 1.36 and the Z-AUC ([2]; measured here: PEO4 Z-AUC) was 1.58.
With Cc1sc2c(c1C)C(c1ccc(Cl)cc1)=N[C@@H](CC(=O)OC(C)(C)C)c1nnc(C)n1-2 the Z-AUC [2] was -0.873 (inactive), the Z-AUC [2, 4] was -0.421 and the Z-AUC ([2]; measured here: PEO4 Z-AUC) was -0.731.
For NCC1(CC(=O)O)CCCCC1, the Z-AUC [2] was 0.463 (inactive), the Z-AUC [2, 4] was 0.917 and the Z-AUC ([2]; measured here: PEO4 Z-AUC) was -0.172. For the same compound, the activity, negative = inhibition ([3]; parasite line A) was 5.08% (inactive), the activity, negative = inhibition ([3]; parasite line B) was 1.35% (inactive) and the Potency (3D7) was “inactive”. The Potency (7G8) was “inactive”, the Potency (AA1029) was “inactive” and the Potency (AS120) was “inactive”. The Potency (ATS189) was “inactive”, the Potency (ATS95) was “inactive” and the Potency (C2A) was “inactive”. For the same compound, the Potency (CP185) was “inactive”, the Potency (CP191) was “inactive” and the Potency (CP192) was “inactive”. The Potency (CP194) was “inactive”, the Potency (CP201) was “inactive” and the Potency (CP203) was “inactive”. The Potency (CP211) was “inactive”, the Potency (CP215) was “inactive” and the Potency (CP217) was “inactive”. The Potency (CP237) was “inactive”.
